Shown are actives, neighbours in structure and some others; about 4.1% of the full set was active somewhere.
hcDAF12 agonist – activates DAF-12 receptor from parasite H. contortus. HEK293 hcDAF-12 lit1-tk-luc reporter, luminescence; 0% DMSO, 100% Δ7-dafachronic acid. activation, % at 6.8 µM. hit rate 1.4% among 370,000;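 active = activation above the mean of all tested compounds plus 3 SD, cut at about 5.5% in these data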;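 also: 100% = response to 3 µM Δ7-dafachronic acid high control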
hgDAF12 agonist – agonists of H. glycines DAF-12 nuclear receptor | HEK293 GAL4-hgDAF12 UAS-luciferase reporter, agonist luminescence; normalized to butyrate control | activation, % at 6.8 µM | hit rate 1.8% among 370,000 | AID 687014;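 active = activation above a cutoff set at the mean of all screened compounds plus 3 SD, cut at about 10% in these data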;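 also: 0% = DMSO wells and 100% = sodium butyrate wells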
DAX1 inh-1 – inhibitors of human orphan nuclear receptor DAX1 (NR0B1); HEK293 Gal4-DAX1 luciferase reporter, luminescence; inhibition, % at 6.75 µM; hit rate 0.99% among 340,000; AID 504766;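 active = inhibition above the mean over all tested compounds plus 3 SD, cut at about 4.2% in these data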;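 also: 0% = DAX1-transfected cells with DMSO and 100% = empty-vector control cells with DMSO; inhibition shows as a rise in luminescence from relieved DAX1 repression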
Target sequence (P51843 207-470 limits assumed): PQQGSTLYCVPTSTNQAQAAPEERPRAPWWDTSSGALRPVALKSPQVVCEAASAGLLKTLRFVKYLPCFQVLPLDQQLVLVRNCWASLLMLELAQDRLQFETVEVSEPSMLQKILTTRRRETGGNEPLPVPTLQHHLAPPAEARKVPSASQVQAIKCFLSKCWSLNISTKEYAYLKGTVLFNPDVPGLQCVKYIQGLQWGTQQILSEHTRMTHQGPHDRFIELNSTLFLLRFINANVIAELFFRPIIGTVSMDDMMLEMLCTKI
DAX1 inh-2 – inhibitors of DAX1 repression of SF-1 activated StAR promoter. HEK293T StAR-luciferase reporter, SF-1/DAX-1 repression relief. inhibition, % at 6.8 µM. hit rate 1.1% among 370,000. AID 652010;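 active = inhibition above the mean over all tested compounds plus 3 SD, cut at about 3.6% in these data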;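 also: 0% = DAX-1 cells with DMSO and 100% = cells lacking DAX-1 with DMSO; higher inhibition means more luminescence from relief of DAX-1 repression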
ssDAF-12 act – S. stercoralis DAF-12 activation, primary screen; HEK293 ssDAF-12/GRIP1 lit1-tk-luc reporter, luminescence; % of 3 µM dafachronic acid response; activation, % at 6.8 µM; hit rate 1% among 370,000;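 active = activation above the mean over all tested compounds plus 3 SD, cut at about 0.9% in these data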;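 also: 0% = DMSO-only wells and 100% = 3 µM delta7-dafachronic acid wells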
Active calls of the source: *; · = no result given.

SMILES | hcDAF12 agonist | hgDAF12 agonist | DAX1 inh-1 | DAX1 inh-2 | ssDAF-12 act
CC(=O)C1=C(C)Nc2ncnn2C1c1ccc(C)cc1 (configuration not stated) | 0 | -1 | 0 | 1 | -1
Cn1c(-c2cccs2)nc2ccccc21 | 2 | 11* | 0 | 2 | 0
Fc1cccc(Cc2c(-c3cccc(Br)c3)nc3ccc(Br)cn23)c1 | -1 | 10 | · | 2 | 0
COc1cccc(C(=O)N(C)C(C)c2nc3ccccc3s2)c1 (configuration not stated) | -1 | -2 | 0 | 0 | -1
Cc1ccc(C(=O)NNC(=S)NC(=O)COc2ccccc2)cc1 | -1 | 1 | 0 | 0 | -1
CCCc1nc2c(c(=O)c3ccccc3n2C)c(=O)n1-c1ccc(F)cc1 | 3 | 2 | 0 | 0 | 0
COC(=O)c1ccc(-c2ccc(F)cc2)nc1C | 2 | 12* | 2 | 1 | 0
COc1ccc2[nH]c(=O)c(CN(C(C)=O)c3cc(C)ccc3C)cc2c1 | 0 | 1 | -1 | 0 | -1
CCOC(=O)c1[nH]c2ccccc2c1NC(=S)Nc1ccccc1 | 6.0* | 6 | 1 | 1 | 2.0*
N#Cc1cccc(Cn2ccc3ccc(-c4ccc5ccn(Cc6cccc(C#N)c6)c5c4)cc32)c1 | 0 | 0 | · | 1 | -1
c1ccc(-c2ccc3ncccc3n2)cc1 | 2 | 8 | · | 3.7* | 0
CN1C(C(=O)Nc2cccc(O)c2)=CC(c2ccco2)=NS1(=O)=O | 1 | 5 | 7.6* | 0 | -1
Cc1ccc(C(=O)OCc2nc3ccccc3s2)o1 | 5.8* | 8 | 0 | 3 | 0
CSCc1c(C(=O)Nc2ccc3c(c2)OCO3)oc2ccccc12 | 3 | 1 | -1 | 0 | 0
Cn1c(=O)c2c(ncn2CC(=O)Nc2nc3ccc(F)cc3s2)n(C)c1=O | 6.2* | 8 | 2 | 1 | 0
Cc1nn(-c2ccccc2)c2sc(C(=O)NNC(=O)COc3ccccc3)cc12 | 2 | 1 | 1 | 1 | 1.6*
OC[C@@H]1CC[C@@H]2O[C@H](CCc3ccc(-c4ccc(F)cc4)cc3)[C@H](n3cc(C4CC4)nn3)C[C@@H]2O1 | -1 | 0 | · | 0 | -2
COc1ccc2[nH]c3c(c2c1)CCN[C@]31C(=O)N(Cc2ccccc2)c2ccccc21 | -2 | -4 | · | -1 | -1
COc1ccc(CC(=O)Nc2sccc2C#N)cc1S(=O)(=O)N1CCOCC1 | 6.0* | 7 | 0 | 0 | 0
C[C@H]1CNC(=O)c2c(C(=O)N(C)Cc3ccccc3)ncn21 | 0 | -1 | · | 0 | -1
CN(C)CCCNc1cc(C(C)(C)C)nc2c(-c3ccccc3)cnn12 | 2 | 8 | 4.7* | 1 | 1.3*
Cc1ccc(NC(=O)Nc2ncnc3nc[nH]c23)cc1 | 2 | 12* | 3 | 2 | -1
CC(=O)c1sc(NC(=O)c2ccc(C)c(C)c2)nc1C | 2 | 13* | 6.2* | 2 | -1
C=CCn1c(SCC(=O)Nc2ccccc2-c2ccccc2)nnc1-c1ccccc1 | 0 | 3 | · | 3 | -1
CCC1Oc2ccccc2N(CC(=O)NC2CCCCC2C)C1=O (configuration not stated) | 1 | 0 | 2 | -2 | -1
SMILES | hcDAF12 agonist | hgDAF12 agonist | DAX1 inh-1 | DAX1 inh-2 | ssDAF-12 act
CC(=O)CCC(=O)OCC(=O)c1ccc(C(F)(F)F)cc1 | 2 | 1 | 0 | 0 | -1
COc1cccc(NC=C2C(=O)OC(C)(C)OC2=O)c1 | 1 | 2 | -2 | -1 | -1
Cc1ccc(/C(N)=N/OC(=O)c2ccc(Cl)cc2Cl)cc1 | 2 | -3 | 4.7* | 0 | -1
COC(=O)C1=C(NC(=O)c2ccc(C)cc2)CCS1 | 4 | 4 | 0 | 1 | 1.9*
c1ccc(N2CCN(c3ccccc3)C2c2cccs2)cc1 | 1 | 7 | 7.7* | 0 | -2
Cc1cc(=O)nc2c3ccccc3n(CC(=O)NC(C)c3ccc4c(c3)OCCO4)n12 (configuration not stated) | 6.0* | 0 | 0 | 0 | 0
CCCN1C2CCCC1CC(NC(=O)c1ccccc1OCC)C2 (configuration not stated) | 5 | 3 | 1 | 2 | 0.9*
COc1ccc(CCNC(=O)c2ccccc2)cc1 | -1 | 2 | 0 | 0 | -1
CCOc1ccc(C(=O)Nc2cccc(C)n2)cc1 | 5 | 7 | -2 | 4.0* | 1.1*
